# From PubChem BioAssay (EPA / NIEHS)
# Calls of active or inactive are those of the source. The calls were made as follows: active = hit-call score of the fitted dose curve at least 0.9, where 1 is the maximum; inactive = score below 0.9.
# Legend:
# [1] = read-out: TIMP metallopeptidase inhibitor 2 (TIMP2), TIMP2 (gene 7077); test: BSK_KF3CT_TIMP2: BioMAP Diversity Plus: KF3CT Assay for TIMP metallopeptidase inhibitor 2 (TIMP2) Biomarker Activity (AID 2283071); details: primary human keratinocytes with fibroblasts; actives raise or lower the signal
# Outline: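 Keratinocyte–fibroblast co-culture, 24 h exposure; TIMP-2 ELISA, DMSO-normalised bidirectional fit. Parallel SRB (0.1%, TCA-fixed, 560 nm) total-protein staining gauges cytotoxicity.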
# [2] = read-out: Transforming growth factor beta 1 (TGFb1), TGFB1 (gene 7040); test: BSK_KF3CT_TGFb1: BioMAP Diversity Plus: KF3CT Assay for Transforming growth factor beta 1 (TGFb1) Biomarker Activity (AID 2283072); details: primary human keratinocytes with fibroblasts; actives raise or lower the signal
# Outline: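 Signal changes in either direction, relative to DMSO, define activity here. TGF-b1 is read by ELISA from a human keratinocyte-fibroblast co-culture 24 h post-dose.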
# [3] = read-out: C-C motif chemokine 2 (Homo sapiens) (UniProt P13500); test: BSK_KF3CT_MCP1: BioMAP Diversity Plus: KF3CT Assay for Monocyte Chemoattractant Protein 1 (MCP1/CCL2) Biomarker Activity (AID 2283073); details: primary human keratinocytes with fibroblasts; actives raise or lower the signal
# Outline: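 Human keratinocyte plus foreskin fibroblast primary co-culture exposed to chemical for 24 h. MCP-1 levels measured by ELISA. Bidirectional curve fitting relative to DMSO negative control as baseline.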
# [4] = read-out: Matrix Metallopeptidase 9 (MMP9), MMP9 (gene 4318); test: BSK_KF3CT_MMP9: BioMAP Diversity Plus: KF3CT Assay for Matrix Metallopeptidase 9 (MMP9) Biomarker Activity (AID 2283074); details: primary human keratinocytes with fibroblasts; actives raise or lower the signal;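 as to AC50: MMP9 protein level quantified by ELISA in the co-culture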
# Outline: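 Human keratinocyte and foreskin fibroblast co-culture exposed to chemicals for 24 h; MMP9 biomarker measured by ELISA, bidirectional fitting relative to DMSO; cytotoxicity tracked by SRB total protein staining in parallel cultures.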
# [5] = read-out: urokinase plasminogen activator (uPA), PLAU (gene 5328); test: BSK_KF3CT_uPA: BioMAP Diversity Plus: KF3CT Assay for urokinase plasminogen activator (uPA) Biomarker Activity (AID 2283075); details: primary human keratinocytes with fibroblasts; actives raise or lower the signal
# Outline: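 Primary human keratinocyte/foreskin fibroblast co-culture exposed to chemical; uPA measured by ELISA at 24 h. Bidirectional fit versus DMSO, with parallel SRB total-protein staining for cytotoxicity.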
# [6] = read-out: CD40, CD40 (gene 958); test: BSK_LPS_CD40: BioMAP Diversity Plus: LPS Assay for CD40 Biomarker Activity (AID 2283076); details: primary human HUVEC with PBMC; actives raise or lower the signal
# Outline: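 Primary human umbilical vein endothelial cells co-cultured with peripheral blood mononuclear cells, LPS-stimulated, were dosed with chemical and read 24 h later. CD40 levels were measured by ELISA and fitted bidirectionally against DMSO as negative control and baseline.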
# [7] = read-out: E-selectin (Homo sapiens) (UniProt P16581); test: BSK_LPS_Eselectin: BioMAP Diversity Plus: LPS Assay for Eselectin Biomarker Activity (AID 2283077); details: primary human HUVEC with PBMC; actives raise or lower the signal
# Outline: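 Human umbilical vein endothelial cells co-cultured with peripheral blood mononuclear cells under LPS stimulation; E-selectin measured by ELISA 24 h after chemical dosing. Activity fitted bidirectionally against DMSO as negative control and baseline.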
# [8] = read-out: Interleukin-8 (IL8), CXCL8 (gene 3576); test: BSK_LPS_IL8: BioMAP Diversity Plus: LPS Assay for Interleukin-8 (IL8) Biomarker Activity (AID 2283078); details: primary human HUVEC with PBMC; actives raise or lower the signal
# Outline: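 Human umbilical vein endothelial cells co-cultured with PBMC were stimulated with LPS; IL-8 levels were measured by ELISA 24 h after chemical dosing. Activity was fitted bidirectionally against DMSO as negative control and baseline.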
# [9] = BSK_LPS_SRB: Viability Assessment in the BioMAP Diversity Plus: LPS Assay (AID 2283079); details: primary human HUVEC with PBMC;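 also: total protein by sulforhodamine B absorbance as a cytotoxicity measure; measured one day after compound addition; fitted in both directions against DMSO so loss or gain of signal counts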
# Outline: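 Human umbilical vein endothelial cells co-cultured with PBMC (LPS system) were dosed for 24 h. Total protein was stained with 0.1% sulforhodamine B after 10% TCA fixation, read at 560 nm, and fitted bidirectionally against DMSO baseline.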
# [10] = read-out: Monocyte Chemoattractant Protein-1 (MCP1), CCL2 (gene 6347); test: BSK_LPS_MCP1: BioMAP Diversity Plus: LPS Assay for Monocyte Chemoattractant Protein-1 (MCP1) Biomarker Activity (AID 2283081); details: primary human HUVEC with PBMC; actives raise or lower the signal;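 as to AC50: secreted MCP-1 protein quantified by ELISA in culture supernatant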
# Outline: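 HUVEC plus PBMC co-culture (human primary cells, LPS system) exposed to test chemical for 24 h; MCP-1 measured by ELISA. Bidirectional curve fitting against DMSO baseline; parallel SRB total-protein staining flags overt cytotoxicity.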
# [11] = BSK_LPS_PGE2: BioMAP Diversity Plus: LPS Assay for Prostaglandin E2 (PGE2) Biomarker Activity (AID 2283082); details: primary human HUVEC with PBMC; actives raise or lower the signal
# Outline: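 Endpoint derived from bidirectional curve fitting versus DMSO of ELISA-measured PGE2 in LPS-stimulated human primary vascular co-culture (HUVEC with PBMC) harvested at 24 h.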
# [12] = read-out: Macrophage colony-stimulating factor (MCSF), CSF1 (gene 1435); test: BSK_LPS_MCSF: BioMAP Diversity Plus: LPS Assay for Macrophage colony-stimulating factor (MCSF) Biomarker Activity (AID 2283083); details: primary human HUVEC with PBMC; actives raise or lower the signal
# Outline: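 Human umbilical vein endothelial cells co-cultured with peripheral blood mononuclear cells were exposed to compound for 24 h. M-CSF levels were measured by ELISA, and bidirectional curve fitting used DMSO as the negative control and baseline.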
# [13] = read-out: Tissue Factor, F3 (gene 2152); test: BSK_LPS_TissueFactor: BioMAP Diversity Plus: LPS Assay for Tissue Factor Biomarker Activity (AID 2283084); details: primary human HUVEC with PBMC; actives raise or lower the signal
# Outline: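 Human umbilical vein endothelial cells co-cultured with peripheral blood mononuclear cells were dosed and stimulated with LPS. Cell-surface CD142 was quantified by ELISA at 24 h. Activity was fitted bidirectionally against DMSO baseline.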
# [14] = read-out: Tumor necrosis factor (Homo sapiens) (UniProt P01375); test: BSK_LPS_TNFa: BioMAP Diversity Plus: LPS Assay for Tumour Necrosis Factor alpha (TNFa) Biomarker Activity (AID 2283085); details: primary human HUVEC with PBMC; actives raise or lower the signal
# Outline: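 Primary human vascular co-culture of HUVEC and PBMC; TNFa ELISA 24 h after treatment, analysed as increase or decrease relative to DMSO control.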
# [15] = read-out: Vascular cell adhesion molecule 1 (VCAM1), VCAM1 (gene 7412); test: BSK_LPS_VCAM1: BioMAP Diversity Plus: LPS Assay for Vascular cell adhesion molecule 1 (VCAM1) Biomarker Activity (AID 2283086); details: primary human HUVEC with PBMC; actives raise or lower the signal
# Outline: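 Primary human vascular co-culture (umbilical vein endothelium plus PBMC) stimulated with LPS received chemical; 24 h later VCAM-1 was read by ELISA. Overt cytotoxicity was assessed by sulforhodamine B staining of parallel cultures at the same time point.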
# [16] = read-out: CD38, CD38 (gene 952); test: BSK_SAg_CD38: BioMAP Diversity Plus: SAg Assay for CD38 Biomarker Activity (AID 2283087); details: primary human HUVEC with PBMC; actives raise or lower the signal
# Outline: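 Fluorescence ELISA of cell-surface CD38 served as the read-out, with either increase or decrease fitted against DMSO controls. Cells were a human umbilical vein endothelium plus PBMC co-culture under SEB/TSST-1 stimulation, measured 24 h after dosing.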
# [17] = read-out: CD40, CD40 (gene 958); test: BSK_SAg_CD40: BioMAP Diversity Plus: SAg Assay for CD40 Biomarker Activity (AID 2283088); details: primary human HUVEC with PBMC; actives raise or lower the signal
# Outline: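 Human umbilical vein endothelial cells co-cultured with PBMC; CD40 levels measured by ELISA with fluorescence read-out 24 h after chemical dosing. Gain or loss of signal fitted bidirectionally against DMSO baseline.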
# [18] = read-out: CD69, CD69 (gene 969); test: BSK_SAg_CD69: BioMAP Diversity Plus: SAg Assay for CD69 Biomarker Activity (AID 2283089); details: primary human HUVEC with PBMC; actives raise or lower the signal;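 as to AC50: cell surface CD69 protein quantified by ELISA with fluorescence detection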
# Outline: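 HUVEC co-cultured with PBMC were dosed with chemical, and CD69 was measured by ELISA with fluorescence read-out 24 h later. Bidirectional curve fitting used DMSO as negative control and activity baseline.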
# [19] = read-out: Monocyte Chemoattractant Protein-1 (MCP1), CCL2 (gene 6347); test: BSK_SAg_MCP1: BioMAP Diversity Plus: SAg Assay for Monocyte Chemoattractant Protein-1 (MCP1) Biomarker Activity (AID 2283090); details: primary human HUVEC with PBMC; actives raise or lower the signal
# Outline: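 MCP-1 levels in the endothelial–PBMC SAg co-culture were quantified by ELISA at 24 h post-dosing; both increases and decreases versus DMSO scored. Cytotoxicity monitored by SRB total protein in parallel cultures.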
# [20] = read-out: Interleukin-1 alpha (IL1a), IL1A (gene 3552); test: BSK_LPS_IL1a: BioMAP Diversity Plus: LPS Assay for Interleukin-1 alpha (IL1a) Biomarker Activity (AID 2283080); details: primary human HUVEC with PBMC; actives raise or lower the signal
# Outline: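 Human umbilical vein endothelial cells co-cultured with peripheral blood mononuclear cells were LPS-stimulated and exposed to test chemicals for 24 h. IL-1 alpha was quantified by ELISA, with bidirectional curve fitting against DMSO as the negative control and baseline.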
# Tumor necrosis factor (Homo sapiens), sequence (P01375 whole entry, looked up): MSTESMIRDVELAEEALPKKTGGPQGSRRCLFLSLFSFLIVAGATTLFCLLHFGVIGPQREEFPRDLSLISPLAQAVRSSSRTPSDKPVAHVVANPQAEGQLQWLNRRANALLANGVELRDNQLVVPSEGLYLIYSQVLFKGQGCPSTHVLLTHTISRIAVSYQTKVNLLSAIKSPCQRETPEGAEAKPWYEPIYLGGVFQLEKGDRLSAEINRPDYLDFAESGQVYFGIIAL
# E-selectin (Homo sapiens), sequence (P16581 whole entry, looked up): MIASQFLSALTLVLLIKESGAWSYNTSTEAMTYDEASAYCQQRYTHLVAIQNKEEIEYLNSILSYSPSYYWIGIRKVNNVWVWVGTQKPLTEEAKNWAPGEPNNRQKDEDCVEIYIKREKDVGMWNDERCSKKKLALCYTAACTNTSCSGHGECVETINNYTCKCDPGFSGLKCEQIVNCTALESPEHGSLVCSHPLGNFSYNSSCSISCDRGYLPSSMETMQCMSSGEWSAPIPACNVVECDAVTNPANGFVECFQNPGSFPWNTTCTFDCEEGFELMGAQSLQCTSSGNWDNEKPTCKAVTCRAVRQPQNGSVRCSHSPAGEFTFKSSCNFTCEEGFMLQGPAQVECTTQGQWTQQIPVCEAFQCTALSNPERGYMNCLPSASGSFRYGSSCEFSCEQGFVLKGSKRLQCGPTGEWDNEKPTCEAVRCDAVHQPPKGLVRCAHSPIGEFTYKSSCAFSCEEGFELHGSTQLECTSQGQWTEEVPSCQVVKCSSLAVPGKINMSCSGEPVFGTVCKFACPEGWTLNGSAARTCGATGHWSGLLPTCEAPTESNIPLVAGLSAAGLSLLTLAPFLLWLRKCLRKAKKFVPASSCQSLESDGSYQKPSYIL
smiles,measurement,setting,value
O=CCCCC=O,AC50,[1],26.2 µM (active)
same,AC50,[2],29.6 µM (active)
same,AC50,[3],32 µM (active)
same,AC50,[4],24.9 µM (active)
same,AC50,[5],32 µM (active)
same,outcome,[6],inactive
same,outcome,[7],inactive
same,outcome,[8],inactive
same,outcome,[9],inactive
same,outcome,[10],inactive
same,outcome,[11],inactive
same,AC50,[12],37.3 µM (active)
same,outcome,[13],inactive
same,AC50,[14],32.7 µM (active)
same,AC50,[15],33 µM (active)
same,outcome,[16],inactive
same,AC50,[17],29.8 µM (active)
same,outcome,[18],inactive
same,outcome,[19],inactive
CC(C)(c1cc(Br)c(O)c(Br)c1)c1cc(Br)c(O)c(Br)c1,AC50,[1],4.6 µM (active)
same,AC50,[2],1.69 µM (active)
same,AC50,[3],4.16 µM (active)
same,AC50,[4],3.69 µM (active)
same,AC50,[5],3.65 µM (active)
same,AC50,[6],24.1 µM (active)
same,AC50,[7],28.7 µM (active)
same,AC50,[8],30.3 µM (active)
same,AC50,[9],29.8 µM (active)
same,AC50,[10],29.1 µM (active)
same,outcome,[11],inactive
same,AC50,[12],23.5 µM (active)
same,AC50,[13],30.1 µM (active)
same,AC50,[14],19.1 µM (active)
same,AC50,[15],26.7 µM (active)
same,AC50,[16],27.9 µM (active)
same,AC50,[17],23 µM (active)
same,AC50,[18],28.4 µM (active)
O=c1ccc2ccccc2o1,outcome,[1],inactive
same,outcome,[2],inactive
same,outcome,[3],inactive
same,outcome,[4],inactive
same,outcome,[5],inactive
same,outcome,[6],inactive
same,outcome,[7],inactive
same,outcome,[8],inactive
same,outcome,[9],inactive
same,outcome,[10],inactive
same,outcome,[11],inactive
same,outcome,[12],inactive
same,outcome,[13],inactive
same,outcome,[14],inactive
same,outcome,[15],inactive
same,outcome,[16],inactive
same,outcome,[17],inactive
same,outcome,[18],inactive
same,outcome,[19],inactive
CC(C)(C)c1csc(-c2cc3cc(OCc4ccccc4CC(=O)O)ccc3o2)n1,AC50,[1],20.3 µM (active)
same,AC50,[2],10.8 µM (active)
same,AC50,[3],20 µM (active)
same,AC50,[4],13.7 µM (active)
same,AC50,[6],20.7 µM (active)
same,AC50,[7],30.9 µM (active)
same,outcome,[8],inactive
same,AC50,[9],20.9 µM (active)
same,AC50,[10],22.6 µM (active)
same,outcome,[11],inactive
same,AC50,[12],27.2 µM (active)
same,AC50,[14],17.7 µM (active)
same,AC50,[15],18.8 µM (active)
same,AC50,[16],17.9 µM (active)
same,AC50,[17],19.1 µM (active)
same,AC50,[18],19.8 µM (active)
same,AC50,[19],29.9 µM (active)
CN(C)C(=O)C1(N2CCCCC2)CCN(CC[C@@]2(c3ccc(Cl)c(Cl)c3)CN(C(=O)c3ccccc3)CCO2)CC1,AC50,[1],32.7 µM (active)
same,AC50,[2],29.8 µM (active)
same,AC50,[3],35 µM (active)
same,AC50,[4],25.5 µM (active)
same,AC50,[5],32.1 µM (active)
same,AC50,[6],16.8 µM (active)
same,AC50,[7],29.2 µM (active)
same,AC50,[8],25.7 µM (active)
same,AC50,[9],18.9 µM (active)
same,AC50,[20],18.9 µM (active)
same,AC50,[10],25.2 µM (active)
same,outcome,[11],inactive
same,AC50,[12],20.8 µM (active)
same,AC50,[13],31.2 µM (active)
same,AC50,[14],35.4 µM (active)
same,AC50,[15],26.6 µM (active)
same,AC50,[16],21.3 µM (active)
same,AC50,[17],18.9 µM (active)
same,AC50,[18],16.5 µM (active)
COc1cccc([C@H](O)C2CCN(CCc3ccc(F)cc3)CC2)c1OC,outcome,[1],inactive
same,outcome,[2],inactive
same,outcome,[3],inactive
same,outcome,[4],inactive
same,outcome,[6],inactive
same,outcome,[7],inactive
same,outcome,[8],inactive
same,outcome,[9],inactive
same,outcome,[20],inactive
same,outcome,[10],inactive
same,outcome,[11],inactive
same,outcome,[12],inactive
same,outcome,[13],inactive
same,outcome,[14],inactive
same,outcome,[15],inactive
same,outcome,[16],inactive
same,outcome,[17],inactive
same,outcome,[18],inactive
same,outcome,[19],inactive
